Screening results deposited in PubChem BioAssay by Columbia University Molecular Screening Center.
In the library only some 1.5% were active in any assay of this set; here they are far more common.
IL1B NFkB inh: blocks IL-1B driven NFkB nuclear translocation in HUVEC cells; HUVEC IL-1B NFkB p65 nuclear translocation imaging; inhibition, % at 2 µM; 0.43% of 94,000 active; AID 796;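 active means inhibition above about 30% together with a positive call from visual inspection of the well image, limit read from the data; inconclusive means inhibition above a set limit but visual check negative; inactive means inhibition not above a set limit, visual check negative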;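 further: nuclear over cytoplasmic p65 intensity ratio measured by imaging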
NFkB transloc pot: enhances IL-1B driven NFkB nuclear translocation | HUVEC IL-1B NFkB p65 nuclear translocation imaging | activation, % at 2 µM | 0.3% of 94,000 active | AID 819;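 active means activation above 40%, about the mean plus 3 SD, also judged a hit on visual image review; inconclusive means activation above 40% but not a hit on visual review; inactive means activation not above 40% and no visual hit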;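 further: percent activation is computed from the nuclear over cytoplasmic p65 intensity ratio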
VCAM1 TNFa inh: reduces TNF alpha induced VCAM1 expression in HUVEC; HUVEC TNFa-induced VCAM-1 immunofluorescence, high-content imaging; inhibition, % at 2 µM; 0.48% of 95,000 active; AID 802;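 active means inhibition above the batch mean plus 3 SD, with images confirmed as a hit by eye, cut at about 37% in these data; inconclusive means inhibition above that limit but hit not confirmed in images; inactive means inhibition not above that limit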
HUVEC tox TNFa: HUVEC cytotoxicity counter-screen, TNF alpha stimulated; HUVEC TNFalpha-stimulated, Hoechst cell count, imaging; cell count reduction, % at 2 µM; 0.17% of 93,000 active;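 active means cell count reduction exceeding the screen mean by over 5 SD, scaled to untreated wells per plate, cut at about 78% in these data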;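 further: cells counted after 24 h of TNF alpha exposure following the 1 h pretreatment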
HUVEC tox IL1B: HUVEC cytotoxicity counter-screen, IL-1B stimulated | AID 845 | HUVEC cell count loss, Hoechst imaging | cell count reduction, % at 2 µM | 0.41% of 94,000 active;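 active means cell count reduction more than 3 SD above the screen-wide mean, cut at about 70% in these data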
A number is an active result; i = inactive; ? = inconclusive; nt = not tested or not shown.

SMILES | IL1B NFkB inh | NFkB transloc pot | VCAM1 TNFa inh | HUVEC tox TNFa | HUVEC tox IL1B
CCOc1ccc(OCCSc2nc3ccccc3o2)cc1 | 42 | i | i | i | i
O=C(CCn1c(=O)c2ccccc2n(CC(=O)NC2CCCC2)c1=O)NCCc1ccc(Cl)cc1 | i | i | i | i | i
Cc1ccc(Cl)cc1N(Cc1ccc(C(=O)NCc2cccnc2)cc1)S(=O)(=O)c1ccccc1 | i | i | i | i | i
O=C(COc1ccccc1Cl)NCc1ccco1 | 99 | i | i | i | 80
COC(=O)c1ccc(CSc2nnc3ccccn23)o1 | i | 152 | i | i | i
c1ccc2c(c1)CCN(c1nc3cc4c(cc3s1)OCCO4)C2 | i | i | i | i | i
CN(C)c1nc(N)nc(CSc2nc3cc(Cl)ccc3o2)n1 | i | i | i | i | i
CCOC(=O)c1ccc(COC(=O)c2cc3ccccc3oc2=O)o1 | i | i | i | i | 76
CCc1nc2cc(CC(=O)O)ccc2o1 | i | i | i | i | i
Cc1cccc(NC(=O)CC2SC(=O)N(c3ccccc3)C2=O)c1 (stereo unspecified) | i | i | 96 | 78 | i
COc1ccccc1NC=C1C(=O)OC(C)(C)OC1=O | 91 | i | i | i | i
CCn1c2ccccc2c2cc(NC(=O)c3cc(OC)c(OC)c(OC)c3)ccc21 | i | i | 95 | i | i
O=S(=O)(c1ccc2c(c1)OCCO2)N1CCN(Cc2ccc3c(c2)OCO3)CC1 | i | i | i | i | i
Cc1c(C)c2ccc(Oc3ccc([N+](=O)[O-])cc3C(F)(F)F)c(C)c2oc1=O | i | 67 | i | i | i
Cc1cc(C)cc(OCCCCCNCCO)c1 | i | i | 96 | i | i
Cc1ccc(OCC(=O)N2CCCCC2)c(Br)c1 | 97 | i | i | i | 87
CN(C)C(=O)NCc1ccc(S(N)(=O)=O)cc1 | i | i | i | i | 86.7
NS(=O)(=O)c1ccc(CNC(=O)C2CCCCC2)cc1 | i | i | i | i | i
CC(=O)Nc1c(C(=O)N2CCN(c3ncccn3)CC2)cnn1-c1ccccc1Cl | i | 40 | i | i | i
CCN(CC)S(=O)(=O)c1ccc(C(=O)N2CCCCC2)cc1 | i | i | i | i | i
O=C(CSc1ncn[nH]1)NCCCc1ccccc1 | i | i | i | i | i
S=c1[nH]nc(C2CCCCC2)n1/N=C/c1cccs1 | i | i | i | i | i
CCOC(=O)/C(=C\c1cccnc1)C(=O)c1cc(C(C)=O)c(Nc2ccccc2)s1 | i | i | 54 | i | i
COc1ccc(C(CC(=O)c2ccccc2)S(=O)(=O)c2ccc(C)cc2)cc1 (stereo unspecified) | i | 69 | i | i | i
CN(CCc1ccccn1)C(=O)CN(C)S(=O)(=O)c1ccc2c(c1)c(=O)n(C)c(=O)n2C | i | 41 | i | i | i
SMILES | IL1B NFkB inh | NFkB transloc pot | VCAM1 TNFa inh | HUVEC tox TNFa | HUVEC tox IL1B
Cc1nn2c(c1-c1ccc(Cl)cc1)N=C(c1ccco1)CC2c1ccccc1 (stereo unspecified) | i | i | i | i | i
COc1ccc2cc(CN(CCc3ccccc3)Cc3nnnn3Cc3ccco3)c(=O)[nH]c2c1 | nt | 168 | i | i | i
Cc1ccc(-n2nc3c(c2NC(=O)c2ccc4c(c2)OCO4)CSC3)cc1 | 97.5 | i | i | i | 93.2
Clc1ccc(OCCCCSc2ncccn2)cc1 | i | i | i | i | i
COc1ccc(S(=O)(=O)N(C)CC(=O)Nc2ccc3c(c2)OCO3)cc1 | i | i | i | i | i
O=P(OC1CCCCC1)(OC1CCCCC1)C(O)c1ccccc1 (stereo unspecified) | i | i | i | i | i
COc1ccc(NC(=O)C2CCCN2S(=O)(=O)c2cccc3cccnc23)c(OC)c1 (stereo unspecified) | i | 75 | i | i | i
CCCCS(=O)(=O)Nc1ccc2ncn(C)c(=O)c2c1 | i | i | i | i | 72
CCOc1ccc(NC(=O)CN2C(=O)C3CC=CCC3C2=O)cc1 (stereo unspecified) | i | i | i | i | 93
COC(=O)c1c[nH]n2c(=O)cc(C)nc12 | 47.0 | i | i | i | i
CCCCS(=O)(=O)/C=C\C1C2C=CC(C2)C1S(=O)(=O)CCCC (stereo unspecified) | i | i | i | i | i
O=C(NCc1cccs1)c1nc2c(nnn2Cc2ccccc2Cl)c(=O)[nH]1 | i | i | 54 | i | i
COc1ccc2[nH]c(=O)c(NC(N)=S)nc2c1 | i | i | i | i | 89
N#CC1=C(N)SC(N)=C(C#N)C1CCC1CCCCC1 | i | i | i | i | i
CC(=Nc1ccc(C)cc1)c1sc2ccccc2c1O | i | i | i | i | i
Cc1c(C(=O)Nc2ccccc2)oc2c1C(=O)CC(C)(C)C2 | i | i | i | i | i
Cc1oc(CC(C)C)c(CN)c1C(=O)O | i | i | i | i | i
COc1ccc2c(c1)SC1=NCCS(=O)(=O)N12 | i | i | i | 80 | i
CCCC(=O)Nc1c2c(nn1-c1ccc(C)cc1C)CSC2 | i | i | i | i | 82.8
CCOC(=O)Cn1nnnc1CN(CCc1ccccc1)Cc1cc2cc(CC)ccc2[nH]c1=O | i | i | ? | 83 | i
CCCCn1c2c(c(=O)n(C)c1=O)C(c1ccc(OC)cc1)N1CCCCCC1=N2 (stereo unspecified) | i | i | i | i | i
O=C(Nc1ccccc1Cl)N1CCN(c2ncccn2)CC1 | i | i | i | i | i
CCOc1ccc(NC(=O)C2CCC(N3C(=O)C4CC=CCC4C3=O)CC2)cc1 (stereo unspecified) | i | i | i | i | i
CCOc1ccccc1C(=O)N1CCN=C1SCc1cccnc1 | i | i | i | i | i
O=C(Cn1cc(C(F)(F)F)ccc1=O)N1CCN(S(=O)(=O)c2ccccc2)CC1 | i | i | i | i | i
SMILES | IL1B NFkB inh | NFkB transloc pot | VCAM1 TNFa inh | HUVEC tox TNFa | HUVEC tox IL1B
CCOC(=O)c1ccc(NC(=O)CN2CCN(c3ccccc3)CC2)cc1 | i | i | nt | nt | i
CCCOc1ccc(OCCSc2ncccn2)cc1 | i | 44 | i | i | i
O=C1CC(C(=O)Nc2ccc(C(=O)N3CCOCC3)cc2)C2(CCCCC2)O1 (stereo unspecified) | i | i | i | i | 90.0
O=C(CSc1nnc(SCC(=O)NCc2ccc3c(c2)OCO3)s1)NCc1ccc2c(c1)OCO2 | i | i | i | i | i
Cc1ccc(S(=O)(=O)N(C)c2cc(S(=O)(=O)N3CCC(C)CC3)c(C)cc2C)cc1 | i | i | i | i | 94
Cc1cc(C)c(OCCCCCNCCO)c(C)c1 | i | 42 | i | i | i
CC(=O)Nc1ccccc1N(C)S(=O)(=O)c1ccc(C)cc1 | i | i | i | i | i
CC(=O)NC(Cc1ccc(C)cc1)C(=O)NC1CCN(C(=O)c2cnccn2)CC1 (stereo unspecified) | i | 43 | i | i | i
Cc1cccc(C)c1NC(=O)CSc1nnc(Cn2nnc(-c3ccccc3)n2)n1-c1ccccc1 | i | i | i | i | i
COc1ccc(-c2cc(C(=O)Nc3cc(C)n(Cc4ccc(Cl)cc4)n3)no2)cc1OC | i | i | 52 | i | i
O=C(NNC(=O)c1ccncc1)c1ccncc1 | i | i | i | i | i
